Measured values as given in PubChem BioAssay AID504727 (Broad Institute, 2011).
Unmarked numbers belong to inactive results. Calls of active or inactive are those of the source.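 How the source made its calls: active means fitted half-maximal concentration AC50 at or below ten times the highest valid tested dose, with signal falling as DNA is displaced (actives reach about 34 µM in these data); inconclusive means flat fit at moderate signal loss, or poor fit quality; inactive means the rest, including signal rising instead of falling.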

Test: DNA intercalators displacing acridine orange, dose response, artefact control for KSHV LANA DNA-binding inhibitor project, biochemical, fluorescence polarization, cherry-picked samples, set 2 (AID 504727);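 on activity change, negative = DNA displacement: 0% = median of neutral control wells and -100% = mitoxantrone positive control wells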
Details: AC50: Acridine orange-DNA displacement; series mostly up to 35 µM; activity change, negative = DNA displacement: at the top concentration

| SMILES | activity change, negative = DNA displacement [%] | AC50 |
| --- | --- | --- |
| Cc1ccc2c(c1)nnn2C1CCN(C(=O)c2cccs2)CC1 | -0.055 | – |
| COc1cccc2c1C(=O)c1c(O)c3c(c(O)c1C2=O)CC(O)(C(C)=NNC(=O)c1ccc(Cl)c(Cl)c1)CC3OC1CC(N)C(O)C(C)O1 (stereo unspecified) | – | 2.05 µM (active) |
| CCCc1nc(NCc2ccccn2)c2nnn(Cc3ccccc3F)c2n1 | -1.39 | – |
| CC1Cc2ccccc2N1C(=O)CCS(=O)(=O)c1cccs1 (stereo unspecified) | 6.68 | – |
| Cn1c2ccccc2c2cnn(CC(=O)Nc3cccc(F)c3)c(=O)c21 | 12.3 | – |
| O=C(NCC1CCCO1)c1cccc(S(=O)(=O)N(Cc2ccccc2)c2ccccc2)c1 (stereo unspecified) | -1.69 | – |
| NC1=NC[C@@H](Cc2ccc(O)cc2)N1CCc1cc(C(F)(F)F)cc(C(F)(F)F)c1 | 4.46 | – |
| Cn1c(=O)c2c(nc(N/N=C/c3ccc(OC(=O)c4ccco4)cc3)n2Cc2ccc(F)cc2)n(C)c1=O | 24.9 | – |
| COc1ccc(C)cc1NC(=O)C(OC(=O)c1cnccn1)c1ccccc1 (stereo unspecified) | 0.816 | – |
| Cc1ccc(NS(=O)(=O)c2ccc(C(=O)NCCCN3CCCC3=O)cc2)cc1 | 2.52 | – |
| Cc1nc2ccccc2n2c(O)c(CC(=O)O)cc12 | – | 10.2 µM (active) |
| CCn1c(CN2CCCCC2)nc2cc(S(=O)(=O)N3CCCCC3)ccc21 | 7.06 | – |
| CC(Sc1nc(-c2ccco2)nc2c1c(=O)n(C)c(=O)n2C)C(=O)O (stereo unspecified) | -10.9 | – |
| CC(C)(C)OC(=O)C[C@@H]1C/C=C\C[C@H](CC(=O)N(CCO)Cc2ccccc2)C(=O)N[C@@H](c2ccccc2)COC1=O | -2.7 | – |
| CCCc1nc(SC)[nH]c(=O)c1C | 0.206 | – |
| O=C(c1coc(=O)c(Br)c1)N1CCCc2ccccc21 | 0.291 | – |
